Bioassay records: PubChem, Broad Institute
NOMO-1 viab: STK33 inhibitor candidate reducing NOMO-1 cell viability; NOMO-1 AML viability, CellTiter-Glo luminescence, 72 h; inhibition, % (no concentration beside the values); 37,000 tested, 7.5% active; AID 2330; in the data active means inhibition above about 80%
PD-1 reverse act: activators reversing PD-1 mediated T-cell inhibition; 29,000 tested, under 10 active; AID 2316; primary human CD4 T cells, PD-L1 beads, CellTiter-Glo 96 h; activation, % (no concentration beside the values); call rule not given here;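 further: 0% = median vehicle wells and 100% = positive control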
STK33 inh: blocks human STK33 kinase activity; Q9BYT3; ADP-Glo luminescence, MBP substrate; inhibition, % at 12.5 µM; 27,000 tested, 0.44% active; AID 2322; in the data active means inhibition above about 20%
Target sequence (Q9BYT3 whole entry, looked up): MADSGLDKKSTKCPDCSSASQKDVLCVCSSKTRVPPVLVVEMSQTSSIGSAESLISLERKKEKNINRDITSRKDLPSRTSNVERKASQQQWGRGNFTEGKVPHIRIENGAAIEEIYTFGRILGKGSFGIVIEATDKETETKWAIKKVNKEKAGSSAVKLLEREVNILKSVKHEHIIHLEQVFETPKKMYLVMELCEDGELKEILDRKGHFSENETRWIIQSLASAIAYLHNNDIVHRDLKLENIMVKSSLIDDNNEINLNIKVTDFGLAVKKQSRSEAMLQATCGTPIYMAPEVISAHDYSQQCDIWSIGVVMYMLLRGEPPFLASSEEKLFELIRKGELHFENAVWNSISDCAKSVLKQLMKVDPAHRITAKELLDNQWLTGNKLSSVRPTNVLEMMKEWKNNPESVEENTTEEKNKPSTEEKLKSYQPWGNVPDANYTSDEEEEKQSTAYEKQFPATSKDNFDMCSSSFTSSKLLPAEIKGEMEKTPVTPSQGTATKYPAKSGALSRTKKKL
The depositor's hits bear a star. Only a selection was taken, and hits are over-represented in it overall.

C/C1=C/CC/C(CO)=C\[C@H]2OC(=O)C(CN3CCCC3C(=O)O)[C@@H]2[C@@H](OC(=O)C(C)CO)C1 (some centres undefined) was read as STK33 inh -6.
CSc1cc(C(F)(F)F)c(C(=O)Nc2c(C)cccc2C)cn1 was read as NOMO-1 viab 21 and PD-1 reverse act 1.
`O=C(CCCSc1nc(-c2ccco2)cc(C(F)(F)F)n1)NC1CCCC1` gave NOMO-1 viab 47 and PD-1 reverse act 0.
Screening C[C@@H]1CN([C@@H](C)CO)C(=O)c2cc(NC(=O)Nc3ccc4c(c3)OCO4)ccc2O[C@H]1CN(C)Cc1ccc(C(F)(F)F)cc1 returned NOMO-1 viab 93* and PD-1 reverse act 0.
`Cc1ccc(S(=O)(=O)NC(C)C(=O)Nc2ccc(C)c(Cl)c2)cc1` (centres undefined) gave NOMO-1 viab 21 and STK33 inh 1.
Screening Cc1ccc(S(=O)(=O)N(C)C[C@@H]2Oc3c(NC(=O)CCCCCC(=O)Nc4ccccc4N)cccc3C(=O)N([C@@H](C)CO)C[C@H]2C)cc1 returned NOMO-1 viab 67 and PD-1 reverse act 0.
`C[C@H](CO)N1C[C@H](C)[C@H](CN(C)Cc2ccc(C(F)(F)F)cc2)Oc2ccc(NS(C)(=O)=O)cc2CC1=O` gave NOMO-1 viab 19, PD-1 reverse act -2 and STK33 inh -2.
Cc1cc(C)c(C2=NON3N(C(=O)c4cccs4)c4ccccc4N23)c(C)c1 was read as NOMO-1 viab 28 and PD-1 reverse act -1.
For CCNc1cc(N)[n+](CC)c2n[nH]c(N)c12 the results were NOMO-1 viab 106* and PD-1 reverse act 0.
C=C1[C@@H](C2=CC(=O)OC2)CC[C@@]2(O)[C@@H]1CC1[C@H]2CC[C@@H]2C[C@@H](O[C@H]3O[C@@H](C)[C@@H](O[C@@H]4O[C@H](CO[C@@H]5O[C@H](CO)[C@@H](O)[C@H](O)[C@H]5O)[C@@H](O)[C@H](O)[C@H]4O)[C@H](OC)[C@H]3O)CC[C@]12C (some centres undefined) was read as STK33 inh -1.
For COc1ccc(NC(=O)CNC(=O)c2ccc(F)cc2)cc1 the results were NOMO-1 viab -22 and STK33 inh 0.
For C[C@@H]1CN([C@@H](C)CO)C(=O)c2cccc(NC(=O)Nc3ccc4c(c3)OCO4)c2O[C@@H]1CN(C)Cc1ccccc1 the results were NOMO-1 viab 19.
Screening Cc1noc(C)c1NC(=O)Nc1ccc2c(c1)CC(=O)N([C@@H](C)CO)C[C@H](C)[C@H](CN(C)Cc1ccc(-c3ccccc3)cc1)O2 returned NOMO-1 viab 99*, PD-1 reverse act -4 and STK33 inh -2.
`COc1cc2c(c(OC)c1OC)CCc1cc(O)c(O)cc1-2` gave NOMO-1 viab 31, PD-1 reverse act 2 and STK33 inh 21*.
Cc1ccc(OC(=O)c2ccccc2)c(-n2nc3ccccc3n2)c1 was read as NOMO-1 viab -1 and PD-1 reverse act 0.
C/C=C(/C)C(=O)O[C@H]1C=C(CO)C(=O)[C@H](OC(=O)/C(C)=C/CO)[C@H]1C(C)C was read as NOMO-1 viab 122*, PD-1 reverse act -37 and STK33 inh 1.
For C=C1C(=O)O[C@@H]2/C=C(/CO[C@@H]3O[C@H](CO)[C@@H](O)[C@H](O)[C@H]3O)CC/C=C3\C[C@H](OC3=O)[C@@H]12 the results were NOMO-1 viab -7, PD-1 reverse act 1 and STK33 inh -2.
For O=c1cc(N2CCOCC2)oc2c1ccc1ccccc12 the results were NOMO-1 viab 18, PD-1 reverse act -1 and STK33 inh 2.
COc1cc(-c2nc3ccccc3s2)cc(Br)c1OCC(=O)O was read as NOMO-1 viab -2, PD-1 reverse act -1 and STK33 inh 3.
For CCOC(=O)COc1ccc2c(=O)c(-c3ccccc3OC)c(C(F)(F)F)oc2c1 the results were NOMO-1 viab 93*, PD-1 reverse act -4 and STK33 inh 1.
`C[C@@H]1CN([C@H](C)CO)C(=O)c2cccc(NC(=O)C3CCOCC3)c2O[C@H]1CN(C)Cc1ccc(C(=O)Nc2ccccc2N)cc1` gave NOMO-1 viab 19 and PD-1 reverse act 1.
For COc1ccc(S(=O)(=O)Nc2ccc3c(c2)C(=O)N([C@H](C)CO)C[C@H](C)[C@@H](CN(C)Cc2ccc(Cl)c(Cl)c2)O3)cc1 the results were NOMO-1 viab 51 and PD-1 reverse act 0.
For CCCCN1C(=O)/C(=C2\SC(=Nc3ccc(Cl)cc3)N(C)C2=O)c2ccccc21 the results were NOMO-1 viab 30 and PD-1 reverse act 1.
`Cc1ccccc1OCC(=O)NCC(=O)O` gave NOMO-1 viab 18, PD-1 reverse act 2 and STK33 inh -1.
`Cc1cc(C)cc(NC(=O)CN(c2cc([N+](=O)[O-])ccc2C)S(C)(=O)=O)c1` gave NOMO-1 viab 24, PD-1 reverse act 0 and STK33 inh -4.
`O=C(O)CCC(=O)Nc1cccc(C(F)(F)F)c1` gave NOMO-1 viab -20 and STK33 inh 1.
`C[C@H](CO)N1C[C@H](C)[C@H](CN(C)C(=O)Nc2ccc(C(F)(F)F)cc2)Oc2c(NC(=O)c3nc4ccccc4s3)cccc2C1=O` gave NOMO-1 viab 104* and PD-1 reverse act -8.
Cc1cc2nc(-c3ccc(C)c(NC(=O)COc4ccc([N+](=O)[O-])cc4)c3)oc2cc1C was read as NOMO-1 viab 94*, PD-1 reverse act 0 and STK33 inh 3.
COc1c(O)cc2oc3cc(O)c(CC=C(C)C)c(O)c3c(=O)c2c1CC=C(C)C was read as NOMO-1 viab 98*, PD-1 reverse act -14 and STK33 inh -5.
`O=C1NC(=O)C(Cc2ccccc2)N1` (centres undefined) gave NOMO-1 viab 8 and PD-1 reverse act 1.
Screening O[C@H]1C=C2CCN3Cc4cc5c(cc4C(C23)[C@@H]1O)OCO5 (some centres undefined) returned NOMO-1 viab 110* and STK33 inh 2.
Screening COc1ccc(CN(C)C[C@@H]2Oc3ccc(NC(=O)Nc4ccc(C(F)(F)F)cc4)cc3C(=O)N([C@@H](C)CO)C[C@@H]2C)cc1 returned NOMO-1 viab 100* and PD-1 reverse act 1.
For CCc1cc(Br)cc(C)c1NC(=O)CSc1nnc(-c2ccncc2)n1-c1ccccc1 the results were NOMO-1 viab 28, PD-1 reverse act -2 and STK33 inh -8.
CC(=O)Nc1ccc(Br)c(C(F)(F)F)c1 was read as NOMO-1 viab 14 and PD-1 reverse act -1.
O=C(NCC[C@@H](CNC(=O)c1cccc(O)c1O)NC(=O)c1cccc(O)c1O)c1cccc(O)c1O was read as NOMO-1 viab 120*, PD-1 reverse act -5 and STK33 inh 5.
For COc1cc(C(Nc2ccccn2)c2cc(Cl)c3cccnc3c2O)cc(Br)c1O (centres undefined) the results were NOMO-1 viab 48 and STK33 inh 7.
`Cc1cc2nn(-c3ccc(C(C)C)cc3)nc2cc1NC(=O)COc1ccccc1[N+](=O)[O-]` gave NOMO-1 viab 2 and STK33 inh 4.
`Cc1ccc(-n2sc3ccccc3c2=O)cc1` gave NOMO-1 viab 141* and PD-1 reverse act -6.
